Results on twelve compounds are retold here after PubChem BioAssay (NCI).

The panel holds about 83,000 compounds, 20% with a hit somewhere; the sample as a whole holds those more often.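 Assay: single dose, 48 h. Readout: percent growth (0 = no net growth; negative = cell death). Active: <10.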 Values without a mark were called inactive. Activity calls are given as the source filed them.

Some test systems named below: SR leukemia; RPMI-8226 leukemia; OVCAR-5 ovarian; OVCAR-4 ovarian; SK-OV-3 ovarian; IGROV1 ovarian; OVCAR-3 ovarian; HS 578T breast; NCI/ADR-RES ovarian.
Assay in all cases: NCI-60 one-dose screen, 48 h (100 = growth as untreated, 0 = no growth, -100 = all killed)
What all share (settings): 10 µM unless noted

As to `COC(C(=O)[C@@H](O)[C@@H](C)O)[C@@H]1Cc2cc3cc(O[C@H]4C[C@@H](O[C@H]5C[C@@H](O)[C@H](O)C(C)O5)[C@H](O)C(C)O4)c(C)c(O)c3c(O)c2C(=O)[C@H]1O[C@H]1C[C@@H](O[C@H]2C[C@@H](O[C@H]3C[C@@H](O)[C@H](OC)C(C)O3)[C@@H](O)C(C)O2)[C@H](O)C(C)O1` (stereo partly specified), the growth in the test with SR leukemia was 3.51% (active); in the test with RPMI-8226 leukemia, 0.837% (active); in the test on OVCAR-5 ovarian, 14.8%; with OVCAR-4 ovarian, 11.8%; in the test with SK-OV-3 ovarian, 19.1%; in the test with IGROV1 ovarian it was 16.9%. Besides, the growth in the test on OVCAR-3 ovarian is 5.62% (active); in the test on HS 578T breast, 20.3%.

On to `CN1CCN(Cc2ccc(NC(=O)c3cncc(C#Cc4cnc(N)c5ccccc45)c3)cc2C(F)(F)F)CC1`, for which the growth in the test with SR leukemia is 1.53% (active); with RPMI-8226 leukemia it was -42.8% (active); with OVCAR-5 ovarian it was -83.7% (active); in the test with OVCAR-4 ovarian it was -32.7% (active); with SK-OV-3 ovarian it was -78.5% (active); with IGROV1 ovarian, -69.8% (active). In addition, the growth in the test with OVCAR-3 ovarian is -87.6% (active); in the test with HS 578T breast, -41.5% (active); in the test on NCI/ADR-RES ovarian, -65.7% (active).

Take `Cc1ccc(-c2nc3nc(-c4ccc(F)cc4)nc(N4CCNCC4)c3o2)cc1`: the growth is -29.5% (active) in the test on SR leukemia; -47.2% (active) in the test with RPMI-8226 leukemia; -14.6% (active) with OVCAR-5 ovarian; -77.1% (active) in the test with OVCAR-4 ovarian; 107% in the test on SK-OV-3 ovarian; 42% in the test on IGROV1 ovarian. The growth in the test on OVCAR-3 ovarian was -94.7% (active); in the test on HS 578T breast, -5.74% (active); in the test on NCI/ADR-RES ovarian, -19.1% (active).

As for `CN(C)CCCC1(c2ccc(F)cc2)OCc2cc(-c3cccc4[nH]ccc34)ccc21` (stereo unspecified), the growth in the test with SR leukemia was -14.9% (active); in the test on RPMI-8226 leukemia it was 39.7%; in the test with OVCAR-5 ovarian it was 70.1%; with OVCAR-4 ovarian it was 30.9%; in the test with SK-OV-3 ovarian, 52.5%; in the test with IGROV1 ovarian it was 20.2%. Also, the growth in the test with OVCAR-3 ovarian is 31%; in the test with HS 578T breast, 31.7%; in the test with NCI/ADR-RES ovarian it was 25.9%.

In the case of `CCSc1nc(NC)c2cc(-c3ccc(C(F)(F)F)cc3)ccc2n1`, the growth in the test with SR leukemia is 94%; in the test with RPMI-8226 leukemia, 94.8%; in the test on OVCAR-5 ovarian, 104%; in the test on OVCAR-4 ovarian, 96.2%; in the test on SK-OV-3 ovarian, 96.1%; in the test on IGROV1 ovarian it was 97.2%. The growth in the test on OVCAR-3 ovarian is 110%; with HS 578T breast, 101%; in the test with NCI/ADR-RES ovarian it was 106%.

Take `COCCn1cc(-c2nc(-c3cc4cccnc4n3CCOC)cs2)c2cc(OC)ccc21`: the growth in the test with SR leukemia was 36.3%; in the test with RPMI-8226 leukemia it was 60.3%; in the test on OVCAR-5 ovarian, 23.6%; in the test on OVCAR-4 ovarian it was 20%; in the test with SK-OV-3 ovarian, 73.4%; in the test on IGROV1 ovarian, 30.8%. For the same compound, the growth with OVCAR-3 ovarian is 4.62% (active); in the test with HS 578T breast it was 58%; with NCI/ADR-RES ovarian it was 58.3%.

As for `COc1ccc2[nH]cc(C(c3cc(F)cc(F)c3)c3c[nH]c4ccc(OC)cc34)c2c1`, the growth in the test on SR leukemia was 46.8%; in the test on RPMI-8226 leukemia, 57.5%; with OVCAR-5 ovarian, 85%; in the test on OVCAR-4 ovarian, 93.9%; with SK-OV-3 ovarian it was 94.8%; in the test on IGROV1 ovarian, -7.1% (active). Further, the growth is 89.9% with OVCAR-3 ovarian, 67.2% with HS 578T breast and 72.9% in the test with NCI/ADR-RES ovarian.

Turning to `O=C1NCCC12CCN(c1c(Cl)cncc1-c1ccc(O)cc1)CC2`, the growth is 94.3% with SR leukemia; 85.5% in the test on RPMI-8226 leukemia; 83.6% in the test on OVCAR-5 ovarian; 105% in the test with OVCAR-4 ovarian; 85.4% in the test with SK-OV-3 ovarian; 69.2% with IGROV1 ovarian. The growth was 104% in the test with OVCAR-3 ovarian, 101% in the test with HS 578T breast and 91.8% in the test with NCI/ADR-RES ovarian.

Consider `Cc1c(-n2nnc(-c3nc4ccccc4s3)c2N)c(=O)n(-c2ccccc2)n1C`, for which the growth was 103% in the test with SR leukemia; 105% with RPMI-8226 leukemia; 92.8% in the test on OVCAR-5 ovarian; 105% in the test on OVCAR-4 ovarian; 97.8% in the test with SK-OV-3 ovarian; 90.5% in the test on IGROV1 ovarian. Further, the growth was 107% in the test with OVCAR-3 ovarian and 100% in the test with HS 578T breast.

Consider `COC(=O)c1c2c(c(C)[n+]([O-])c1C)C(=O)C=C(NCc1ccc(Br)cc1)C2=O`, for which the growth was 1.3% (active) with SR leukemia; -28.3% (active) in the test with RPMI-8226 leukemia; -82.8% (active) with OVCAR-5 ovarian; -92.8% (active) in the test on OVCAR-4 ovarian; -10.7% (active) with SK-OV-3 ovarian; -53.4% (active) with IGROV1 ovarian. Moreover, the growth was -73.4% (active) with OVCAR-3 ovarian, -7.62% (active) in the test on HS 578T breast and -8.51% (active) in the test on NCI/ADR-RES ovarian.

In the case of `Cc1cc2c(O)c(-c3cc(Cl)ccc3Cl)c3sc(=O)oc3c2cc1C`, the growth in the test on SR leukemia is 54.3%; in the test with RPMI-8226 leukemia, 38.3%; in the test with OVCAR-5 ovarian it was 106%; with OVCAR-4 ovarian, 24.5%; with SK-OV-3 ovarian, 76.3%; in the test with IGROV1 ovarian, 76.5%. Also, the growth in the test on OVCAR-3 ovarian was 29.8%; with HS 578T breast, 76.4%; with NCI/ADR-RES ovarian it was 85.3%.

Take `CC(=O)[C@@H]1CCC=C2CC[C@]3(C)[C@@H](CC[C@@H]4[C@@]5(C)CCCNC(C)(C)[C@@H]5CC[C@]43C)[C@H]21`: the growth is -45.2% (active) with SR leukemia; -49.2% (active) in the test with RPMI-8226 leukemia; 16.8% in the test with OVCAR-5 ovarian; -67.5% (active) in the test with OVCAR-4 ovarian; 93% in the test with SK-OV-3 ovarian; -94.2% (active) with IGROV1 ovarian. Further, the values for the growth with OVCAR-3 ovarian, in the test with HS 578T breast and in the test on NCI/ADR-RES ovarian were -93.3% (active), -30.9% (active) and -52.2% (active), respectively.
